Drawing on PubChem BioAssay, this text covers composite z-score, z-score and composite Z-score for four compounds.

Molecules are shown by their SMILES. Values joined by “and” are separate entries in the source; they are usually repeats but may differ in a detail not shown here. Identical values can stand only once. Active and inactive are the calls of the source.

Assay [1] has as its system Human papillomavirus type 1a protein E7 (residues 44-93). Briefly: small molecules binding HPV E7 44-93 – biochemical, small-molecule microarray, residues 44-93, 635 nm fluorescence, primary screen (AID 1108).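 Note: E7 fragment applied at 1 µg/mL in TBST for 1 h at 4 C; score combines spot fluorescence with its signal to noise ratio.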 The following applies: fluorescence 635 nm, higher = more signal.
Assay [2] is described as follows: hepatitis C replication reporter changes, two-sided – Huh7 cells, luciferase reporter, HCV replication inhibitor project, primary screen (AID 1109).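 Note: huh7 hepatoma cells harbouring a luciferase neomycin HCV replicon reporter; luciferase luminescence as measure of HCV replicon replication; test concentration not given here.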 As to conditions: Huh7 HCV replicon luciferase reporter, 48 h; higher = more signal. For orientation: In a reporter assay the amount or activity of a reporter protein is the signal.
Assay [3] addresses Left-right determination factor 2 (Homo sapiens) (UniProt O00292). Put plainly: small molecules binding LEFTY2 protein – biochemical, small-molecule microarray, 635 nm fluorescence scan, primary screen (AID 1110). The following applies: higher = more signal.
Assay [4] deals with Calmodulin-1 (Homo sapiens) (UniProt P0DP23). Put plainly: small molecules binding calmodulin-1 with EGTA – biochemical, small-molecule microarray, Cy5-labelled CALM1, profiling panel (AID 1111).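 Note: labelled calmodulin applied in Tris saline Tween buffer holding calcium plus EGTA and DTT.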 As to conditions: Cy5-CALM1 binding fluorescence, higher = more signal.
Assay [5] has the same target. Briefly: small molecules binding Ca-loaded calmodulin-1 – biochemical, small-molecule microarray, Cy5-labelled CALM1, plus calcium, artefact control for SMM control-protein annotation, profiling panel (AID 1112).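 Note: score merges spot fluorescence with signal to noise from triplicate slides.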 The following applies: Cy5-CALM1 binding fluorescence, higher = more signal.
Assay [6] in a line: probe aWnt5a binding to arrayed compounds – biochemical, biotinylated probe, 635/667 nm fluorescence, primary screen (AID 1113).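 Note: score merges 667 nm fluorescence intensity with signal-to-noise per printed feature.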 The following applies: small-molecule microarray, higher = more signal.
The nature of assay [7]: probe aShh binding to arrayed compounds – biochemical, biotinylated probe, 635/667 nm fluorescence, primary screen (AID 1114).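 Note: probe is biotin-labelled aShh protein from a stem cell growth factor screen; measures binding of labelled protein to compounds printed on the slide; score merges feature fluorescence at 667 nm with signal-to-noise.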 The following applies: small-molecule microarray, higher = more signal.
Assay [8] is described as follows: probe aNog binding to arrayed compounds – biochemical, biotinylated probe, 635/667 nm fluorescence, primary screen (AID 1115).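 Note: probe is biotinylated aNog protein used at 0.15 µg/mL for 1 h at 4 C; z-score combines 667 nm fluorescence of each spot with its signal to noise.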 The following applies: small-molecule microarray, higher = more signal.
Assay [9] concerns the target Torsin-1A-interacting protein 1 (Homo sapiens) (UniProt Q5JTV8). Briefly: compound microarray binding of lysate hLAP1 – cell lysate, small-molecule microarray, COS7 lysate, 635/667 nm fluorescence, primary screen (AID 1116). The following applies: 635 nm fluorescence, higher = more signal.
Assay [10] addresses Alpha-bungarotoxin (Bungarus multicinctus) (UniProt P60615). Briefly: compounds binding labelled alpha-BTX control protein – biochemical, small-molecule microarray, Alexa647 label, 635/667 nm fluorescence, artefact control for SMM control protein annotation, profiling panel (AID 1117). The following applies: alpha-BTX-A647 binding fluorescence, higher = more signal.
The next assay has as its target Albumin (Bos taurus) (UniProt P02769). Briefly: compounds binding labelled BSA control protein – biochemical, small-molecule microarray, Alexa647 label, 635/667 nm fluorescence, artefact control for SMM control protein annotation, profiling panel (AID 1118).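 Note: score merges 667 nm emission intensity and signal-to-noise per printed compound spot.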 As to conditions: BSA-A647 binding, fluorescence 635 nm, higher = more signal.
Assay [11] is described as follows: probe aXIP binding to arrayed compounds – biochemical, NeuroSMM set, 635/667 nm fluorescence, primary screen (AID 1119).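 Note: probe is the protein aXip251-270 applied at 1 µg/mL to compound-printed slides; binding of probe to printed compounds measured as 667 nm fluorescence plus signal to noise.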 The following applies: small-molecule microarray, higher = more signal, called active from +8 up or from −8 down.
Assay [12] can be described thus: probe aNOTCH3 binding on compound microarray – biochemical, small-molecule microarray, 635/667 nm fluorescence, primary screen (AID 1120).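 Note: probe is a biotin-tagged antibody raised against NOTCH3 rather than NOTCH3 protein; score merges spot fluorescence near 667 nm with spot signal to noise.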 The following applies: higher = more signal.
A short description of assay [13]: probe aNOTCH2 binding on compound microarray – biochemical, small-molecule microarray, 635/667 nm fluorescence, primary screen (AID 1121).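 Note: score merges feature fluorescence read at 667 nm with its signal to noise.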 The following applies: higher = more signal.
Assay [14] deals with Carbonic anhydrase 2 (Homo sapiens) (UniProt P00918). Briefly: compounds binding carbonic anhydrase 2 – biochemical, small-molecule microarray, Alexa647-labelled CAII, profiling panel (AID 1122). As to conditions: CAII-A647 binding fluorescence, higher = more signal.
The nature of assay [15]: COS7 lysate on small-molecule microarray, probe aHis, 635 nm (AID 1123).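 Note: z-score combines 667nm fluorescence intensity with signal-to-noise per printed compound spot.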 The following applies: COS7 cell lysate, fluorescence, higher = more signal.
The nature of assay [16]: probe aLAP1 signal on lysate-treated microarray – cell lysate, small-molecule microarray, COS7 lysate, primary screen (AID 1124).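 Note: lysate comes from COS7 cells expressing LAP1 and is applied at 0.3 µg/mL; score merges spot fluorescence near 667 nm with signal-to-noise over triplicate slides.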 The following applies: probe aLAP1, fluorescence, higher = more signal.
In a further assay the test system is Sam68 (KHDRBS1). Put plainly: compounds binding KHDRBS1 protein – biochemical, small-molecule microarray, 635 nm fluorescence, primary screen (AID 1125).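 Note: score merges 667 nm channel intensity with signal to noise over triplicate slides.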 As to conditions: higher = more signal.
The subject of assay [17] is Chordin-like protein 2 (CHRDL2). Briefly: compounds binding chordin-like 2 – biochemical, small-molecule microarray, 635 nm fluorescence, primary screen (AID 1126).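 Note: printed compound slides probed with Chrdl2 protein at 4 µg/mL for 1 h at 4 C; score merges 667 nm emission intensity with signal to noise over three replicate slides.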 The following applies: fluorescence 635 nm, higher = more signal.
Assay [18] has as its target Concanavalin-A (Canavalia ensiformis) (UniProt P02866). Briefly: compounds binding concanavalin A lectin – biochemical, small-molecule microarray, Alexa647 label, 635 nm, artefact control for SMM control protein annotation, primary screen (AID 1127).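 Note: z combines 667 nm emission intensity with signal-to-noise across three replicate slides.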 The following applies: ConA-A647 binding fluorescence, higher = more signal.

Sequence of Concanavalin-A (Canavalia ensiformis) (P02866 whole entry, looked up): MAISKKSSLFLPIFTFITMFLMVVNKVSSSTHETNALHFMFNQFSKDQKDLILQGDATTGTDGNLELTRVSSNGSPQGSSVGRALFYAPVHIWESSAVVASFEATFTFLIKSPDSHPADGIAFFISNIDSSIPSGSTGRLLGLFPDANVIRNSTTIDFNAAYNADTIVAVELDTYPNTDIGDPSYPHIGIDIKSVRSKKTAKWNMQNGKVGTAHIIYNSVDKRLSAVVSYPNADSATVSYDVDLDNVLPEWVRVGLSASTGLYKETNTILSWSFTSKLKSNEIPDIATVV
Sequence of Alpha-bungarotoxin (Bungarus multicinctus) (P60615 whole entry, looked up): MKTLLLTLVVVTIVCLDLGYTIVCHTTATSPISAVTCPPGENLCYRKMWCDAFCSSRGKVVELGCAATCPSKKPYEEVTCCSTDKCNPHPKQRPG
Sequence of Left-right determination factor 2 (Homo sapiens) (O00292 whole entry, looked up): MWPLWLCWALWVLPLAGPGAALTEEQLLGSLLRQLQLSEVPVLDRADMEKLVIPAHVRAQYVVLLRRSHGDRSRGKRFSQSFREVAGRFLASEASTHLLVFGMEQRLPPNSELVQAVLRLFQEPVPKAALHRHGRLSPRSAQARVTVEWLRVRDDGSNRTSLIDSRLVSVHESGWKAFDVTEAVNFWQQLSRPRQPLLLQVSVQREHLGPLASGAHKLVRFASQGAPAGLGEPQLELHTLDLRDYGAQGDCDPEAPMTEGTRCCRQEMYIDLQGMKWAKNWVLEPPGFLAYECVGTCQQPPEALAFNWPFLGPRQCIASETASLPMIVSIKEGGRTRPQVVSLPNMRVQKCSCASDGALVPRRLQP
Sequence of Torsin-1A-interacting protein 1 (Homo sapiens) (Q5JTV8 whole entry, looked up): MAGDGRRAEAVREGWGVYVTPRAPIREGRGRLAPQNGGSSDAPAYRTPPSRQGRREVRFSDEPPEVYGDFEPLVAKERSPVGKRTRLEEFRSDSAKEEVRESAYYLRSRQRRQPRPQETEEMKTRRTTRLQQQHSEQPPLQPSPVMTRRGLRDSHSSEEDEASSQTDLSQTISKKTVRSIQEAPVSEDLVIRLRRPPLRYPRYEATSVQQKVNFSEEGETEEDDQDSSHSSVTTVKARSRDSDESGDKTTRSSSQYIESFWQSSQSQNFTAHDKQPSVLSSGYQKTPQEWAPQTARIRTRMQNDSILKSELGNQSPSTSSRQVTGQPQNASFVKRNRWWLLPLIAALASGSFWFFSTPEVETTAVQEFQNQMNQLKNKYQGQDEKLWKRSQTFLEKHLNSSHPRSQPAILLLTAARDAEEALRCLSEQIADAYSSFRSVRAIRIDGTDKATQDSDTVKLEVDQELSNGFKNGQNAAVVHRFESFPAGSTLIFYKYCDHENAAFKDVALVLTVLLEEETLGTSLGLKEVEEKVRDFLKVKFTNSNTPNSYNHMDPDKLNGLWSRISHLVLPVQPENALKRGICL
Sequence of Albumin (Bos taurus) (P02769 whole entry, looked up): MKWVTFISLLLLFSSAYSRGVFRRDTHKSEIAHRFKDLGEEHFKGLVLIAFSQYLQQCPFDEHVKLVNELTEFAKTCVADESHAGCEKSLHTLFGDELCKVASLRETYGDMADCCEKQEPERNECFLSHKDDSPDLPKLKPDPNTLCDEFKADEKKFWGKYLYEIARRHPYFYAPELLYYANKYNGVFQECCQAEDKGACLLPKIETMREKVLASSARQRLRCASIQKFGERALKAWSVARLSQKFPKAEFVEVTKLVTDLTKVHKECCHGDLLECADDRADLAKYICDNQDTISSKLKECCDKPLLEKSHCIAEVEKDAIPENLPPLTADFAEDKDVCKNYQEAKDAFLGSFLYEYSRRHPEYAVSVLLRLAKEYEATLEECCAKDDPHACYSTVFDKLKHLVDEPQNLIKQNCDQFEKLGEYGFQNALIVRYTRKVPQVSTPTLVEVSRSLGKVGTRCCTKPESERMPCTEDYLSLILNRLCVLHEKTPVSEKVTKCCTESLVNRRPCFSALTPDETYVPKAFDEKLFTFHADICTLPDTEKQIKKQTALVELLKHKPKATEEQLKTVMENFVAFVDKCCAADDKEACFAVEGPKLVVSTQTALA

Consider `CC(C)C(=O)N[C@@H]1CCCN1C(=O)C=Cc1ccccc1`, for which the composite z-score is 0.734 in [1]; 0.85 in assay [3]; 0.0331 in assay [4]; -1.12 in [5]; -0.0704 in [6]; -0.138 in [7]. Also, the composite z-score in [8] is 0.173; in assay [9] it was 0.587; in assay [10], 0.289; in the assay with Albumin (Bos taurus), -0.0317; in [12], 0.0271; in assay [13] it was -0.14. Also, the composite z-score is -0.0483 in assay [14]; 0.251 in assay [15]; -0.086 in [16]; 0.806 in the assay on Sam68 (KHDRBS1); 0.933 in assay [17]; 0.315 in assay [18]. The z-score in assay [2] is -1.05. Besides, the composite Z-score in assay [11] is 1.05 (inactive).
On to `O=C(NN=C1C[C@@H](O)[C@@H](O)[C@@H]2[C@@H]3C(=O)N(Cc4ccc5c(c4)OCO5)C(=O)[C@@H]3CC[C@H]12)OCc1ccccc1`, for which the composite z-score in [1] is -0.984; in assay [3], 0.227; in assay [4], -0.643; in [5], -1.29; in assay [6], 0.0718; in [7], 0.0796. The composite z-score in assay [8] is -0.363; in assay [9] it was -0.842; in assay [10], -0.394; in the assay with Albumin (Bos taurus), -0.401; in assay [12] it was 0.157; in assay [13], -0.11. The composite z-score was -0.612 in assay [14]; -0.648 in assay [15]; -0.21 in assay [16]; 0.0918 with Sam68 (KHDRBS1); -0.556 in assay [17]; -0.232 in assay [18]. In [2], this compound returned a z-score of 0.401. In addition, in assay [11], the composite Z-score is -0.0252 (inactive).
As for `CC(C)[Si]1(C(C)C)OCc2cc(C3CC3)nc(CCc3ccccc3)c21`, the composite z-score in assay [1] was -0.789 and 0.192; in [3], 0.045 and 0.273; in assay [4] it was 0.154 and -0.425; in assay [5] it was -0.253 and -0.002; in assay [6] it was -0.15 and -0.0512; in assay [7], -0.181 and -0.221. The composite z-score in [8] was 0.0732 and -0.0554; in [9] it was -0.527 and 0.362; in assay [10], 0.0536 and -0.448; with Albumin (Bos taurus), -0.367 and -0.0511; in assay [12], -0.0716 and -0.135; in assay [13] it was -0.155 and -0.176. The composite z-score was -0.344 and 0.027 in [14]; -0.416 and 0.368 in [15]; -0.0371 and -0.455 in assay [16]; -0.636 and 0.47 with Sam68 (KHDRBS1); 0.32 and 0.195 in assay [17]; 0.211 and 0.513 in assay [18]. In addition, the z-score in assay [2] was -0.745 and -0.958. In addition, in assay [11], the composite Z-score was -0.145 (inactive) and -0.387 (inactive).
Take `COC(=O)[C@@]1(Cc2ccc(F)cc2)[C@H]2c3cc(C(=O)N4CCCC4)n(Cc4c(CO)[nH]cc(C)c4=O)c3C[C@H]2CN1C(=O)c1ccccc1`: the composite z-score in assay [1] is 0.866 and 0.952; in assay [3] it was -0.0537 and -0.837; in [4], 1.41 and 0.252; in assay [5], 0.249 and 0.299; in assay [6], 1.02 and 0.132; in [7], 2.2 and 0.182. For the same compound, the composite z-score in assay [8] is 2.71 and 1.27; in assay [9], 0.959 and 1.72; in assay [10] it was 0.234 and -0.124; with Albumin (Bos taurus), 1.07 and 0.247; in assay [12], 1.28 and 0.355; in [13], 0.908 and 0.11. Moreover, the composite z-score in assay [14] was 0.439 and 0.769; in assay [15], 2.88 and 2.95; in assay [16], 0.614 and 0.478; in the assay on Sam68 (KHDRBS1), -0.201 and 0.623; in assay [17], -0.114 and -0.367; in assay [18], 0.196 and 0.0402. Moreover, the z-score in assay [2] was -1.31 and -1.38. The composite Z-score in assay [11] is 0.418 (inactive) and 0.724 (inactive).
